Assay outcomes as filed in PubChem BioAssay.
MazF activator: activators of E. coli MazEF toxin-antitoxin RNase, primary screen, biochemical, fluorescence, uHTS | FAM/BHQ RNA-DNA oligo cleavage fluorescence, 5 h | activation, % at 20 µM | 0.32% of 350,000 active; in the data active = activation above about 50%
Target sequence (P0AE70 whole entry, looked up): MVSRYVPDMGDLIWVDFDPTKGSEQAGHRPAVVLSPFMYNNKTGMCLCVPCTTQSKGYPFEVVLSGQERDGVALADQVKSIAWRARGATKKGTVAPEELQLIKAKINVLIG
Vc quorum ag-1: inducers of Vibrio cholerae quorum light production without autoinducers, primary screen, BH1578 luxS cqsA deficient, single point; 0.16% of 350,000 active; V. cholerae BH1578 lux reporter, luminescence, 6 h; activation, % at 18.7 µM; in the data active = activation mostly above about 9.7%, no sharp cut-off
SSB-PriA inh: inhibitors of Klebsiella pneumoniae PriA binding to SSB C-terminal tail, primary screen, biochemical, AlphaScreen; PriA–SSB C-terminal tail interaction (Klebsiella pneumoniae); 0.6% of 430,000 active; AlphaScreen SSBct-PriA binding, biotinylated peptide; inhibition, % at 33 µM; in the data active = inhibition mostly above about 37%, no sharp cut-off; inactive = mostly below about 20%;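 also: plate controls were negative control peptide for no effect and reference peptide for full effect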
Mtb hypoxia rep: PubChem AID 1159583; M. tuberculosis hypoxia-regulated fluorescent reporter, fluorescence; fluorescence inhibition, % (no concentration beside the values); 0.1% of 300,000 active; in the data active = fluorescence inhibition mostly above about 23%, no sharp cut-off; inactive = mostly below about 17%
Vc quorum ag-2: V. cholerae lux activation without autoinducers – BH1578 luxS cqsA deficient, cherry-pick, plate reader, dose response; shares compounds with Vc quorum ag-1; V. cholerae BH1578 lux reporter, luminescence, 6 h; activation, % at 50 µM; 620 tested, under 10 active; call rule not given here
* = called active by the depositor; i = inactive; · = no result given. Sampled rows, rich in hits. Any-hit rate of the full collection: about 0.94%.

SMILES	MazF activator	Vc quorum ag-1	SSB-PriA inh	Mtb hypoxia rep	Vc quorum ag-2
O=C(Nc1cccc2cccnc12)N1CCOCC1	·	·	-7	·	·
Cc1ccc(S(=O)(=O)N2CCN(C(=O)COC(=O)/C=C/c3ccc(F)cc3)CC2)c(C)c1	-2	2	-11	12	0
CC1(C)OC(=O)C(=NNc2ccccc2[N+](=O)[O-])C(=O)O1	-6	-5	6	2	·
Cc1cccc(NC(=O)C(=O)NCCC(O)c2ccoc2)c1C (stereo not drawn)	·	·	-13	·	·
O=[N+]([O-])c1ccc(N(CCO)CCO)c2c1no[n+]2[O-]	-168	39*	·	·	2
Nc1ncc(Br)c2ncccc12	·	·	10	·	·
CCOC(=O)C1CCN(C(=O)C2c3ccccc3C(=O)N(C)C2c2ccc(OC)cc2)CC1 (stereo not drawn)	5	17*	-4	-1	1
COc1cccc(C(=O)Oc2c(CN3CCOCC3)cc(Cl)c3cccnc23)c1	4	-1	26	4	·
COc1ccc(Cl)c2sc(NCc3cccnc3)nc12	·	·	27	·	·
O=c1ncn(-c2cccc([N+](=O)[O-])c2)c2ccccc12	2	11	0	7	·
CC(=O)Nc1ccc(NC(=O)c2ccccc2C)cc1	-2	257*	3	11	0
CC(=O)c1cc2c(cc1NS(=O)(=O)c1ccccc1)OCO2	4	14	3	7	0
Nc1nnc(-c2ccccc2F)s1	-4	0	4	-13	·
C[C@H](NC(=O)c1ccco1)C(=O)Nc1ccc(S(=O)(=O)N2CCCC2)cc1	-4	14	-18	·	18
CCC(O)(CCN1CCCCC1)c1ccccc1 (stereo not drawn)	10	12	-11	3	0
Cc1ccc2occ(C(c3nnnn3Cc3ccccc3)N3CCOCC3)c(=O)c2c1 (stereo not drawn)	-1	25*	-4	6	1
O=C(NCCn1ncc2c(N3CCN(c4ncccn4)CC3)ncnc21)c1cccs1	·	·	-13	·	·
COc1ccc(OCc2nnc3n2N=C(c2ccc(OC)cc2)CS3)cc1	14	27	-3	·	3
O=C(Cc1cccc2ccccc12)N/N=C/c1ccc(Sc2cccc3cccnc23)o1	·	·	i	·	·
O=C(CS(=O)(=O)c1ccc(F)cc1)Nc1ccccc1Oc1ccccc1	·	·	-6	·	·
Cc1cc(C(=O)CSc2cccc[n+]2[O-])c(C)n1-c1ccccc1	-8	-1	3	18	·
C=CCNC(=O)CCCOc1ccc(C)cc1	1	35*	-13	·	10
O=C(NCCN1CCOCC1)c1cccc(NS(=O)(=O)c2ccc(Br)cc2)c1	1	23*	-22	2	14
Cc1ccc(C(=O)OCC(=O)NCC(F)(F)F)cc1C	3	21	-14	5	153
O=c1c(-c2ccc(Br)cc2)[n+]([O-])c2ccccc2n1OCc1ccccn1	4	0	-12	-11	·
SMILES	MazF activator	Vc quorum ag-1	SSB-PriA inh	Mtb hypoxia rep	Vc quorum ag-2
CN(c1ccccc1)S(=O)(=O)c1nnc(NC(=O)C2CCCCC2)s1	4	19*	-9	9	0
Cc1nc2ccccn2c1C(=O)NCC1CCCN1c1nc2ccccc2o1 (stereo not drawn)	·	·	-6	·	·
CCCCN(C)S(=O)(=O)c1ccc(C(=O)Nc2nc(-c3ccccc3)cs2)cc1	·	·	-3	·	·
CC(=O)Nc1ccc(S(=O)(=O)N2CCC(Cn3cccn3)CC2)cc1	·	·	-3	·	·
Cc1ccc(NC(=O)Nc2cnc(N3CCOCC3)nc2)cc1F	·	·	-4	·	·
NCc1nnnn1-c1ccccc1	·	·	-16	·	·
COC(=O)c1ccc2nc(NC(=O)COc3ccc(Cl)cc3Cl)sc2c1	·	·	-6	·	·
CCOC(=O)c1ccccc1NC(=O)COC(=O)C1=COCCO1	7	12	-28	13	-1
Cc1nc(NC(=O)C2CN(c3ncnc4c3nnn4C)C2)sc1C	·	·	-12	·	·
COc1ccccc1N1CCN(CCCOc2ccc(F)cc2)CC1	-1	12	-16	3	0
Cc1cc(C)nc(SCc2nnc(SCC(N)=O)n2Cc2ccco2)n1	8	0	1	6	·
Cc1ccc(C2(C)NC(=O)N(CC(=O)NCCC3=CCCCC3)C2=O)cc1 (stereo not drawn)	2	228*	-9	·	0
CCN(CC)c1ccc(C=NNc2nc3ccccc3[nH]2)c(O)c1	·	·	92	3	·
C=CCn1c(SCC(=O)Nc2ccccc2F)nc2scc(-c3ccc(OC)cc3)c2c1=O	·	·	-2	·	·
COc1ccc2nc(-c3ccc(OC)c(NC(=O)c4cc(Cl)ccc4OC)c3)cn2n1	·	·	-11	·	·
COC(=O)c1sc2ncccc2c1OCc1c(Cl)cccc1Cl	-19	14	-3	13	1
CCSc1nnc(NC(=O)CSc2nnc(CNC(=O)c3cccc([N+](=O)[O-])c3C)n2-c2ccc(F)cc2)s1	·	·	-5	·	·
CC(C)CCC1(CCO)C(=O)NC(=N)NC1=O (stereo not drawn)	·	·	-14	·	·
CC12CCC(=O)N1C(C(=O)NNC(=O)COc1ccc(Br)cc1)CS2 (stereo not drawn)	6	12	4	-2	0
Cc1cccc(N2CCN(C(=O)C34CC5CC(CC(C5)C3)C4)CC2)c1C	-1	22*	-7	·	1
COc1ccc(NC(=O)CC(=O)Nc2ccc(OC)cc2OC)c(OC)c1	-8	0	-7	2	·
COc1ccc(N2CCN(c3ncnc4scc(-c5ccc(Cl)cc5)c34)CC2)cc1	·	·	4	·	·
Cc1ccc(O)c(C2=NCCNC(C(F)(F)F)=C2)c1	6	i	-8	6	·
CN1CCN(c2ccc(S(=O)(=O)C(F)(F)F)cc2[N+](=O)[O-])CC1	-6	-1	7	10	·
Cc1ccc(/C=C/S(=O)(=O)NCC2(O)CCOCC2)cc1	·	·	-12	·	·
COc1ccc(OC)c(-c2csc(NC(=O)c3ccc(S(=O)(=O)C(C)C)cc3)n2)c1	·	·	7	·	·
